# Assay results reported in paper PMC7862700, “An all-to-all approach to the identification of sequence-specific readers for epigenetic DNA modifications on cytosine”.
# Tests used:
# Test in all cases: DAPPL (digital affinity profiling via proximity ligation, sequencing); 10 mM Tris-HCl pH 7.5, 50 mM NaCl, 1 mM DTT, 4% glycerol, room temperature, 30 min; GST-TFs on glutathione beads, 16-mer random dsDNA library, 0.1% formaldehyde crosslink after washing; high values mean tight binding
# FEV = molecular target: T1, FEV (Homo sapiens, UniProt Q99581 1-238); conditions: protein: recombinant; tags: N-terminal GST; dsDNA, one strand shown
# T1 sequence: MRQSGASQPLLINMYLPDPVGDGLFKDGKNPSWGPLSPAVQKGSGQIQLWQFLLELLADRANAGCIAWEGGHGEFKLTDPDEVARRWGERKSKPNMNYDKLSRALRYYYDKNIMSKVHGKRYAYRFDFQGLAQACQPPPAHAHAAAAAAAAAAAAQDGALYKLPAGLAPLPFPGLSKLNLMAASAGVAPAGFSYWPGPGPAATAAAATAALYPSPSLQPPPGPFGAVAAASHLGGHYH
# In short: (§1)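 In yeast, human transcription factors were expressed with a GST fusion, then pulled down on glutathione beads and given DNA barcodes. Pooled with a tag-only sample, they were exposed to 200 nmole of a 16-mer random double-stranded DNA library (Tris/NaCl/DTT/glycerol buffer, room temperature, 30 min), washed, crosslinked with 0.1% formaldehyde, proximity-ligated using BsaI/T4 ligase for 1 h at 37 °C, PCR-amplified and read on an Illumina NextSeq500. Each hexamer's frequency of reads for a factor, divided by the matching frequency for the tag-only sample, gives the binding signal.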
# ETV5 = ETV5 (Homo sapiens, UniProt P41161 1-510); conditions: protein: recombinant; tags: N-terminal GST; dsDNA, one strand shown
# In short: as §1
# HSF1 = HSF1 (Homo sapiens, UniProt Q00613 1-529); conditions: protein: recombinant; tags: N-terminal GST; chain copies: 3; dsDNA, one strand shown
# In short: as §1
# SPIC = molecular target: T2, SPIC (Homo sapiens, UniProt Q8N5J4 1-248); conditions: protein: recombinant; tags: N-terminal GST; dsDNA, one strand shown
# T2 sequence: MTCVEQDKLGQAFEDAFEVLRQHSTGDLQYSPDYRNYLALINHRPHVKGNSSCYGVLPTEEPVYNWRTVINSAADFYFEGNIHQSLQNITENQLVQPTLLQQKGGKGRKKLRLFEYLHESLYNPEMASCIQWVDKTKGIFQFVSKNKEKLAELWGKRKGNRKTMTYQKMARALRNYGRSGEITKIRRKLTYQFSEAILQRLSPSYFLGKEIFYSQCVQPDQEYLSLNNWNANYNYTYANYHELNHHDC
# In short: as §1
# ELF4 = ELF4 (Homo sapiens, UniProt Q99607 1-663); conditions: protein: recombinant; tags: N-terminal GST; dsDNA, one strand shown
# In short: as §1
# ELK4 = molecular target: T3, ELK4 (Homo sapiens, UniProt P28324-2 1-405); conditions: protein: recombinant; tags: N-terminal GST; dsDNA, one strand shown
# T3 sequence: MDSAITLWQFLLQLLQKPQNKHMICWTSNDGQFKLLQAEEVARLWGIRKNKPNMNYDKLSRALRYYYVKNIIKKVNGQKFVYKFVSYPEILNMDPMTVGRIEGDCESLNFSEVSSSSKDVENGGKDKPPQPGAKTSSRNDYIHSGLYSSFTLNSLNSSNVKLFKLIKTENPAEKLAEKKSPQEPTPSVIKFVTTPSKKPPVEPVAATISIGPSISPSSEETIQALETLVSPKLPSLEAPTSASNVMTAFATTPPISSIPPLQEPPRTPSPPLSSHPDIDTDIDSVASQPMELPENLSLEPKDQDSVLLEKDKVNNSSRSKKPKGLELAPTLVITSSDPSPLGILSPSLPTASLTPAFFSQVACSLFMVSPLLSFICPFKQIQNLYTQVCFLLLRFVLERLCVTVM
# In short: as §1
# ETV2 = molecular target: T4, ETV2 (Homo sapiens, UniProt O00321 1-342); conditions: protein: recombinant; tags: N-terminal GST; dsDNA, one strand shown
# T4 sequence: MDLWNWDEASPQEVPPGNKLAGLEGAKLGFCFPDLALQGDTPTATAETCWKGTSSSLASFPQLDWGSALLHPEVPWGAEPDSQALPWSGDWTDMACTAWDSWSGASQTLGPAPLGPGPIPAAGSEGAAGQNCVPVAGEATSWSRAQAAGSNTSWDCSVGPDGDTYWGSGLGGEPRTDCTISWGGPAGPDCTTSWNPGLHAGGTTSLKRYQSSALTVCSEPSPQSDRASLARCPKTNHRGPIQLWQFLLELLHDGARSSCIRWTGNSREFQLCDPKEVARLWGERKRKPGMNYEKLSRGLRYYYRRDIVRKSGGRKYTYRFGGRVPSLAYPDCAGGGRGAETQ
# In short: as §1
# ELF3 = molecular target: T5, ELF3 (Homo sapiens, UniProt P78545 1-371); conditions: protein: recombinant; tags: N-terminal GST; dsDNA, one strand shown
# T5 sequence: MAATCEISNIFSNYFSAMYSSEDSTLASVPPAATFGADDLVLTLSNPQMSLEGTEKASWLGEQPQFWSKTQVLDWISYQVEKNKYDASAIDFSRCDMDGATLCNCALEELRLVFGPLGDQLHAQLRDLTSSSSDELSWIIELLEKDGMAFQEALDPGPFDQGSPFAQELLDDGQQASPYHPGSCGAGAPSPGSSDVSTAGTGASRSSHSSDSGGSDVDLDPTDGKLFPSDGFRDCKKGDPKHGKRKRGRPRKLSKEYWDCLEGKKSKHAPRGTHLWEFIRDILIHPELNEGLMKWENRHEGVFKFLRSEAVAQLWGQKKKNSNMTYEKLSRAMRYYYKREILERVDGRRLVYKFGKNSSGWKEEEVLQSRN
# In short: as §1
# CRX = CRX (Homo sapiens, UniProt O43186 1-299); conditions: protein: recombinant; tags: N-terminal GST; dsDNA, one strand shown
# In short: as §1
# ETV1 = ETV1 (Homo sapiens, UniProt P50549 1-477); conditions: protein: recombinant; tags: N-terminal GST; dsDNA, one strand shown
# In short: as §1
# ERF = molecular target: T6, ERF (Homo sapiens, UniProt P50548 1-548); conditions: protein: recombinant; tags: N-terminal GST; dsDNA, one strand shown
# T6 sequence: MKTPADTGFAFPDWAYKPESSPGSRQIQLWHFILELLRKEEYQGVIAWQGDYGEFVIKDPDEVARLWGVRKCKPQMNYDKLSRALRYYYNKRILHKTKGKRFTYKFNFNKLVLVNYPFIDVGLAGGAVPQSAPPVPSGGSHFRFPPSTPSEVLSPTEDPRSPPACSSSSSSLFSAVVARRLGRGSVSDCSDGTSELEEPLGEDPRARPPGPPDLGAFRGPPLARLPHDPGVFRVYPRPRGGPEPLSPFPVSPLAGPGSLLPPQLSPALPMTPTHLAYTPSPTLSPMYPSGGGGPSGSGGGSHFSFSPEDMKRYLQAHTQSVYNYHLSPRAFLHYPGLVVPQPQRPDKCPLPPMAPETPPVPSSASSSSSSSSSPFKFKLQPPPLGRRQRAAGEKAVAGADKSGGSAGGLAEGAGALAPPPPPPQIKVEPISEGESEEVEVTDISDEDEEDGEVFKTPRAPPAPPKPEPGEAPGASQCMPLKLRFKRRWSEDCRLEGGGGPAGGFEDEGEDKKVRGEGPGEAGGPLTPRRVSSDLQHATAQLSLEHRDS
# In short: as §1
# ETV3L = molecular target: T7, ETV3L (Homo sapiens, UniProt Q6ZN32 1-361); conditions: protein: recombinant; tags: N-terminal GST; dsDNA, one strand shown
# T7 sequence: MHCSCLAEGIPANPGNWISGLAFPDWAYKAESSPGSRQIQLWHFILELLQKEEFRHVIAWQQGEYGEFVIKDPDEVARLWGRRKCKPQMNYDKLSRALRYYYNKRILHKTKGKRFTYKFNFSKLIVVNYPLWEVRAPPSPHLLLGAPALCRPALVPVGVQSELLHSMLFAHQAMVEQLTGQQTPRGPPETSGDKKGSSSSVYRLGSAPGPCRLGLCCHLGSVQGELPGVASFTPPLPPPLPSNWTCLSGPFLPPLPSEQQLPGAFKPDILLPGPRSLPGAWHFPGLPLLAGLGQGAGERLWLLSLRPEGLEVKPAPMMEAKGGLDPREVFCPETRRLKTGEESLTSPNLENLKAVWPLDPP
# In short: as §1
# ETS2 = molecular target: T8, ETS2 (Homo sapiens, UniProt P15036 1-469); conditions: protein: recombinant; tags: N-terminal GST; dsDNA, one strand shown
# T8 sequence: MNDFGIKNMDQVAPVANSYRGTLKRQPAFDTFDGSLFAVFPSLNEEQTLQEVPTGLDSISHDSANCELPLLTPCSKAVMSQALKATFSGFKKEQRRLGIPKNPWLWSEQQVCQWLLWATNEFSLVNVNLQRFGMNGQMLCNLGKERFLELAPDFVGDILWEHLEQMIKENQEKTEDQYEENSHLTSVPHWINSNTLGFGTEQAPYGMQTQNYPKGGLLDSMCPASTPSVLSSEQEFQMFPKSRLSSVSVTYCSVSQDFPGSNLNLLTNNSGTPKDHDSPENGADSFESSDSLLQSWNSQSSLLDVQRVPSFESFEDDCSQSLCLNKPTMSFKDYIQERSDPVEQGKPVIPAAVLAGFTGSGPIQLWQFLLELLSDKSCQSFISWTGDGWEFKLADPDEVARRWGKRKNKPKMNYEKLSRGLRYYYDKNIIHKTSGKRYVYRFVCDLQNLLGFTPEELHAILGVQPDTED
# In short: as §1
# SPDEF = molecular target: T9, SPDEF (Homo sapiens, UniProt O95238 1-335); conditions: protein: recombinant; tags: N-terminal GST; dsDNA, one strand shown
# T9 sequence: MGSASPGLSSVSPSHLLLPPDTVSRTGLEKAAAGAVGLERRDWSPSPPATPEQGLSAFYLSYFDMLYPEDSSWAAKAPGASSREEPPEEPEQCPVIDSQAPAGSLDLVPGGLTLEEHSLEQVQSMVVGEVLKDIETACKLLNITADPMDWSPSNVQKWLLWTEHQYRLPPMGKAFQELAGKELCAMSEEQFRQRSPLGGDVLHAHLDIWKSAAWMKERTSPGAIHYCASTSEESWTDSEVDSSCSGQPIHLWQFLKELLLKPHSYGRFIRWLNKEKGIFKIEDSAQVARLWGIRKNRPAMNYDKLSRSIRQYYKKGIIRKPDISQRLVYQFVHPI
# In short: as §1
# ETV7 = molecular target: T10, ETV7 (Homo sapiens, UniProt Q9Y603 1-341); conditions: protein: recombinant; tags: N-terminal GST; dsDNA, one strand shown
# T10 sequence: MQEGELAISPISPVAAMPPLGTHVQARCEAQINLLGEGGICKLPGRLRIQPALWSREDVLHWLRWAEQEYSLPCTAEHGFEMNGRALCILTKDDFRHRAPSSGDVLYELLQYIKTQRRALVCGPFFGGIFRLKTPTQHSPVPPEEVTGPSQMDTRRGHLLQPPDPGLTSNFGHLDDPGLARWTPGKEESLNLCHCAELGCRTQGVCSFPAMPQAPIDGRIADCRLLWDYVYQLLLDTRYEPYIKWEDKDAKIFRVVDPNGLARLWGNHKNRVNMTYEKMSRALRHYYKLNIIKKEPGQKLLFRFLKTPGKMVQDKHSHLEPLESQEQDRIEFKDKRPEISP
# In short: as §1
# ELF5 = molecular target: T11, ELF5 (Homo sapiens, UniProt Q9UKW6-2 1-255); conditions: protein: recombinant; tags: N-terminal GST; dsDNA, one strand shown
# T11 sequence: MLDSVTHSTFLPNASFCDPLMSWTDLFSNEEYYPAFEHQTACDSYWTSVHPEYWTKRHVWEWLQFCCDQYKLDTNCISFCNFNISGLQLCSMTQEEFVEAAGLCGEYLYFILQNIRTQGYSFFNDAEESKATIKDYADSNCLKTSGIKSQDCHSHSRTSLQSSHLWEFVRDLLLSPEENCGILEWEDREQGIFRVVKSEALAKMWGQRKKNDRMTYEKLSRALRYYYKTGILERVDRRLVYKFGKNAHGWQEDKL
# In short: as §1
# ETV3 = molecular target: T12, ETV3 (Homo sapiens, UniProt P41162-2 1-143); conditions: protein: recombinant; tags: N-terminal GST; dsDNA, one strand shown
# T12 sequence: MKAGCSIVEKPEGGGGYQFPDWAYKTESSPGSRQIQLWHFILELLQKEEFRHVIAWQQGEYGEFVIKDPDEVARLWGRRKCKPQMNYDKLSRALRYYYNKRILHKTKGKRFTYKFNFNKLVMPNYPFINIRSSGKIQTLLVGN
# In short: as §1
# ETV6 = ETV6 (Homo sapiens, UniProt P41212 1-452); conditions: protein: recombinant; tags: N-terminal GST; dsDNA, one strand shown
# In short: as §1
# Chain of HSF1 (Q00613 whole entry): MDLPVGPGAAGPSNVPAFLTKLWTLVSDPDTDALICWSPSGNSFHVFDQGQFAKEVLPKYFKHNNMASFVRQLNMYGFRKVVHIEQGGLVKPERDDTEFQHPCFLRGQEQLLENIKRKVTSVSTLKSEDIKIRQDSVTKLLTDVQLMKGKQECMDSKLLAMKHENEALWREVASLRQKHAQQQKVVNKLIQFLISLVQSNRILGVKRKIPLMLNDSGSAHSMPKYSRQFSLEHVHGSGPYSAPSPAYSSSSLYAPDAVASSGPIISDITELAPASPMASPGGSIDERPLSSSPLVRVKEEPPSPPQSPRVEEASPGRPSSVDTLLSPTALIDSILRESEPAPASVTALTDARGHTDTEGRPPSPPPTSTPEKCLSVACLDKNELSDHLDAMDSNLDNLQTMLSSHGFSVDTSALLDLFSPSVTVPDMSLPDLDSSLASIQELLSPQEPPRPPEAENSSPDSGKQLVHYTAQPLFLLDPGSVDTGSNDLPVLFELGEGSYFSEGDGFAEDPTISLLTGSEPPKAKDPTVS
# Chain of ETV6 (P41212 whole entry): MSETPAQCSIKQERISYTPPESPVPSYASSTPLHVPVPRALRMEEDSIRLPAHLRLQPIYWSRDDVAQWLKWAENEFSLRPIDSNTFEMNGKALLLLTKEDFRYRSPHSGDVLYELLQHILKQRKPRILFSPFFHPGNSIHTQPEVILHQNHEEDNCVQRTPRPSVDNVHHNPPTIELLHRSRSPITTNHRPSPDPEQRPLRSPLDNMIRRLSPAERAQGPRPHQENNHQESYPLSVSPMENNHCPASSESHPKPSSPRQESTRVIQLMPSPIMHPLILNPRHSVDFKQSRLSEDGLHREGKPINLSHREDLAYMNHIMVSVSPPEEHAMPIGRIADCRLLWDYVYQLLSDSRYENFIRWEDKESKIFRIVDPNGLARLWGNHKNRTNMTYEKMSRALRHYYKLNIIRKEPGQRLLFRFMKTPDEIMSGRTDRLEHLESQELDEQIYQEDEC
# Chain of ELF4 (Q99607 whole entry): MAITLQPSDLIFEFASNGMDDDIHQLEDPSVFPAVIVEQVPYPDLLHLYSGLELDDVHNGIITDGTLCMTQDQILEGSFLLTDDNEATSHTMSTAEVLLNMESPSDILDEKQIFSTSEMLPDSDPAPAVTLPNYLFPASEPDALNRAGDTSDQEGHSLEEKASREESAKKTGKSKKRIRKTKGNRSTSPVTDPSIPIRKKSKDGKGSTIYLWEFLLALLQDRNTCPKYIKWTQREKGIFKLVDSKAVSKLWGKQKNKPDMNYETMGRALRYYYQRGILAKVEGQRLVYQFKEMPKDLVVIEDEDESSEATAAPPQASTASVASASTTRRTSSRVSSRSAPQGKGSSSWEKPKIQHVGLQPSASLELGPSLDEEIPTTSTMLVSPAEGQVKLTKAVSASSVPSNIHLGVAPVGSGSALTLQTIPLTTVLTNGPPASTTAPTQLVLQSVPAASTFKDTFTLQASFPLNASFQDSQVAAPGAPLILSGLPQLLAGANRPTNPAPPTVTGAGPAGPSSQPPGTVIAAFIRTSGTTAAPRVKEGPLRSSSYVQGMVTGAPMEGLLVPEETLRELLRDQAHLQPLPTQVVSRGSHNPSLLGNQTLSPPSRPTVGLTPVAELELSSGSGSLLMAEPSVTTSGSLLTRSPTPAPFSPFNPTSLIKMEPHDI
# Chain of CRX (O43186 whole entry): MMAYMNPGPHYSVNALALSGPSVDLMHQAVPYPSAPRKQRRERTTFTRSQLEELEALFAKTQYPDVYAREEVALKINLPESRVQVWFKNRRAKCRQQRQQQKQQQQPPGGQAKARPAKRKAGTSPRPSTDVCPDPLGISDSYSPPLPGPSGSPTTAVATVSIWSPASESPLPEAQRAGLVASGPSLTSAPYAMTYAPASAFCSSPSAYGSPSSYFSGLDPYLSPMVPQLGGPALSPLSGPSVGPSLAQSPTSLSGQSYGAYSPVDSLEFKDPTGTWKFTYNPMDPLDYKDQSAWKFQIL
# Chain of ETV1 (P50549 whole entry): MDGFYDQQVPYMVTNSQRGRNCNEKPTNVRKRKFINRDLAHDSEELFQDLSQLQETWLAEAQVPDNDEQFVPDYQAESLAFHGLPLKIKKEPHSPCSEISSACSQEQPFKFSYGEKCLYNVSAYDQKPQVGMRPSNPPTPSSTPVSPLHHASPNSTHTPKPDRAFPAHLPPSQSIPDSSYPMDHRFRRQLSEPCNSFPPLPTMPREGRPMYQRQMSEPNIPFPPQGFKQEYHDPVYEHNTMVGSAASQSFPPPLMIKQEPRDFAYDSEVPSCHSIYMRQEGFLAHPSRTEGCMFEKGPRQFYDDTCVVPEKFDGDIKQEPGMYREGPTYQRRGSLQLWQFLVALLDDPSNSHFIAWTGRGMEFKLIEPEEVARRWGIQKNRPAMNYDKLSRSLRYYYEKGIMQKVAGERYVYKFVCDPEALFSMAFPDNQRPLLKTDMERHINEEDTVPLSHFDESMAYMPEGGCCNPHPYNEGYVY
# Chain of ETV5 (P41161 whole entry): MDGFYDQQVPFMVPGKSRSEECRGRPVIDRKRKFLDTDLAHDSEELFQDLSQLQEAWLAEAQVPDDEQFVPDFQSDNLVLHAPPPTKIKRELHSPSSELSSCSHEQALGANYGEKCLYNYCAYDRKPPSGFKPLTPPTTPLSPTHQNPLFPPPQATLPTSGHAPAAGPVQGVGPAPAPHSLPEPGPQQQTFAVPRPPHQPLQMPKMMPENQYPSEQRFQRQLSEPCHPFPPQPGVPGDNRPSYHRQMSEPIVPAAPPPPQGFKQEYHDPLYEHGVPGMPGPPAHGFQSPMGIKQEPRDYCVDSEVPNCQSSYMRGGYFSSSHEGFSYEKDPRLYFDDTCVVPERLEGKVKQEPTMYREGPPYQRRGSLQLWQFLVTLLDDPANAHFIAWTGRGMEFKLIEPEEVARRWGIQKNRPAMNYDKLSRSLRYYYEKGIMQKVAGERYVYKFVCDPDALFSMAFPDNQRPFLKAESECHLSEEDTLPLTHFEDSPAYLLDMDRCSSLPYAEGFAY
sequence,measurement,setting,value
CCCTAA,binding signal,FEV,"1.18 fold enrichment (6-mer frequency, TF over GST control)"
same,binding signal,ETV5,"1.28 fold enrichment (6-mer frequency, TF over GST control)"
same,binding signal,HSF1,"1.29 fold enrichment (6-mer frequency, TF over GST control)"
same,binding signal,SPIC,"1.24 fold enrichment (6-mer frequency, TF over GST control)"
same,binding signal,ELF4,"1.28 fold enrichment (6-mer frequency, TF over GST control)"
same,binding signal,ELK4,"1.28 fold enrichment (6-mer frequency, TF over GST control)"
same,binding signal,ETV2,"1.23 fold enrichment (6-mer frequency, TF over GST control)"
same,binding signal,ELF3,"1.25 fold enrichment (6-mer frequency, TF over GST control)"
same,binding signal,CRX,"1.71 fold enrichment (6-mer frequency, TF over GST control)"
same,binding signal,ETV1,"1.23 fold enrichment (6-mer frequency, TF over GST control)"
same,binding signal,ERF,"1.36 fold enrichment (6-mer frequency, TF over GST control)"
same,binding signal,ETV3L,"1.32 fold enrichment (6-mer frequency, TF over GST control)"
same,binding signal,ETS2,"1.15 fold enrichment (6-mer frequency, TF over GST control)"
same,binding signal,SPDEF,"1.19 fold enrichment (6-mer frequency, TF over GST control)"
same,binding signal,ETV7,"1.14 fold enrichment (6-mer frequency, TF over GST control)"
same,binding signal,ELF5,"1.19 fold enrichment (6-mer frequency, TF over GST control)"
same,binding signal,ETV3,"1.2 fold enrichment (6-mer frequency, TF over GST control)"
same,binding signal,ETV6,"1.08 fold enrichment (6-mer frequency, TF over GST control)"
